# Screening data deposited in PubChem BioAssay by The Scripps Research Institute Molecular Screening Center.
# This is a sample that favours compounds with a hit; in the whole collection about 0.9% have one here.
# PPARg SRC2 recr – PPARgamma-driven SRC-2 recruitment agonism; 0.34% of 200,000 active; activation, % at 8 µM; P37231; PPARgamma LBD-SRC-2 recruitment, biochemical; in the data active = activation above about 22%;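 note: 0% = vehicle and 100% = reference agonist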
# Target sequence (P37231 whole entry, looked up, the tested form may be a part): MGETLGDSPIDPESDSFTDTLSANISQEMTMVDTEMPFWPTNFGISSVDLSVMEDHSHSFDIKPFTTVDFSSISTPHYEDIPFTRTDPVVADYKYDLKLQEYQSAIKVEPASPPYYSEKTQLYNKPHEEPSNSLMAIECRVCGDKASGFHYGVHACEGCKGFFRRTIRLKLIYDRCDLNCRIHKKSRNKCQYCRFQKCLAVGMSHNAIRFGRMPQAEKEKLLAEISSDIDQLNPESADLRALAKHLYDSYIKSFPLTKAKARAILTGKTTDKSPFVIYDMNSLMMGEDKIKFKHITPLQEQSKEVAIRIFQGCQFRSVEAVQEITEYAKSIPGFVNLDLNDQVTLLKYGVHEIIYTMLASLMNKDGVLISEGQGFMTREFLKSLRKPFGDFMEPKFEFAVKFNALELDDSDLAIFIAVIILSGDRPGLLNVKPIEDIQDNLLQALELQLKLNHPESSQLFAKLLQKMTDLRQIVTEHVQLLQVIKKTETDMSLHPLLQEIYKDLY
# PPARg SRC3 recr – agonists of human PPARgamma SRC-3 coactivator recruitment; P37231; biochemical PPARgamma/SRC-3 coactivator recruitment assay; activation, % at 8 µM; 0.26% of 200,000 active; AID 731; in the data active = activation above about 23%;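 note: 0% = DMSO and 100% = reference agonist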
# PPARg SRC1 recr – agonists of human PPARgamma SRC-1 coactivator recruitment | PPARgamma-SRC-1 coactivator recruitment biochemical assay | activation, % at 8 µM | 0.41% of 200,000 active | AID 631; in the data active = activation above about 19%;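 note: 0% = DMSO and 100% = reference agonist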
# SRC3 TRFRET art – counter-screen for PPARgamma SRC-3 recruitment agonists: TR-FRET artefact; AID 1048; PPARgamma/SRC-3 format; stronger effect = higher value; 0.39% of 99,000 active; TR-FRET ratio at 8 µM
# TR-FRET SRC-2 ct – TR-FRET artefact, counter-screen to PPARgamma/SRC-2 agonist assay; stronger effect = higher value; 0.4% of 200,000 active; TR-FRET ratio at 8 µM
# SRC1 TRFRET art – counter-screen for PPARgamma SRC-1 recruitment agonists: TR-FRET artefact. AID 1051. TR-FRET detection artefact counter-screen, emission ratio; stronger effect = higher value. 0.34% of 99,000 active. TR-FRET ratio at 8 µM; in the data active = TR-FRET ratio above about 2300
# * marks the source's active call; other numbers are inactive results; nt = no result given. Cut-off read from the data, not from the text of the source, unless noted: active = TR-FRET ratio above about 2000; inactive = the rest.
SMILES,PPARg SRC2 recr,PPARg SRC3 recr,PPARg SRC1 recr,SRC3 TRFRET art,TR-FRET SRC-2 ct,SRC1 TRFRET art
O=c1c2cc(N3CCOCC3)ccc2[nH]c(=S)n1Cc1ccc(Cl)cc1,0,-6,-2,nt,1524,nt
CC1CCN(C(=O)C2CCN(S(=O)(=O)c3cccc4nonc34)CC2)CC1,12,14,-4,nt,1795,nt
COc1ccc(-c2ccc(C#N)c(SCC(=O)OCc3ccccc3)n2)cc1OC,-1,5,-4,nt,2143*,nt
CCOC(=O)C1=C(O)/C(=C/c2cccc(OC)c2O)N=C1C,7,3,11,2061*,1738,2067
CSc1nc2sccc2c(=O)[nH]1,-2,1,-3,1619,1538,1900
COc1ccc(-n2c(SCCC#N)nnc2-c2cc(Cl)ccc2OC)cc1Cl,6,22,10,nt,2116*,nt
Cc1ccc(-c2[nH]c(=S)[nH]c(=O)c2C#N)cc1,-4,18,-18,2293*,2179*,2571*
CCC(C)NC(=O)Cn1c(=O)n(CCCC(=O)NCc2ccccc2Cl)c(=O)c2ccccc21 (stereo not drawn),22*,5,-2,nt,1629,nt
O=C(O)c1cc(-c2ccco2)nc2ccc(Br)cc12,22,16,18,2104*,2007*,2318*
Cc1ccc2nc(-c3cccnc3SCC(=O)N3c4ccccc4CC3C)[nH]c2c1 (stereo not drawn),4,5,3,nt,2147*,nt
CC(C)c1ccccc1-n1c(SCC(=O)c2ccc3c(c2)NC(=O)CO3)nc2ccccc2c1=O,-1,11,0,2760*,2160*,2916*
O=C(N/N=C/c1sc(N2CCOCC2)nc1-c1ccccc1)c1ccccc1O,-1,-5,1,1407,1451,1582
Cc1nc2ccccc2c(=O)n1NC(=O)c1ccco1,12,7,-2,nt,2082*,nt
COc1ccc(C(=O)Nc2sc(C)c(C)c2CN2CC(C)OC(C)C2)cc1 (stereo not drawn),4,-1,-1,1643,1598,1656
N#Cc1cnn(-c2nc(SCc3ccccc3)nc3sc4c(c23)CCCC4)c1N,5,7,9,nt,2441*,nt
COC(=O)c1sc(N2C(=O)c3oc4ccccc4c(=O)c3C2c2cccs2)nc1C (stereo not drawn),-2,-2,-6,nt,1363,nt
CN(C)n1cnc2ccsc2c1=O,-7,0,-5,1497,1399,1900
CCOC(=O)c1c(NC(=O)CSc2c[nH]c3ccccc23)sc2c1CCC2,-1,1,5,4916*,1481,1826
O=C(N/N=C/C(Br)=C/c1ccccc1)NC1CCCCC1,2,8,3,1424,1543,1911
CC(C)N(C(=O)COC(=O)CNS(=O)(=O)c1ccccc1F)c1ccccc1,2,0,5,1436,1510,1877
CS(=O)(=O)Nc1ccc(C(=O)Nc2ccc(S(=O)(=O)N3CCCC3)cc2)cc1,3,-2,9,1616,1992*,2042
COc1ccc(NC(=S)N2CCNC(=O)C2CC(=O)Nc2cccc(Cl)c2C)cc1 (stereo not drawn),6,3,0,1562,1673,1865
COc1ccc(/C=C2\N=C(SC)NC2=O)cc1,22*,16,4,nt,1784,nt
N#Cc1ccc(NC(=S)NCCN2CCOCC2)cc1,-1,0,-8,1447,1508,1916
Cc1ccc2c(C(=O)N3CCN(c4ccccc4)CC3)cc(-c3cccnc3)nc2c1C,2,-1,13,1604,1394,2369*
SMILES,PPARg SRC2 recr,PPARg SRC3 recr,PPARg SRC1 recr,SRC3 TRFRET art,TR-FRET SRC-2 ct,SRC1 TRFRET art
O=c1oc2ccccc2cc1-c1cn2ccccc2n1,5,60*,-7,3228*,1565,1911
COCCNC(=S)N(Cc1cc2cc(C)ccc2n2nnnc12)C1CCCC1,1,1,-9,1536,1421,1583
CCOC(=O)c1c(NC(=O)CSc2c[nH]c3ccccc23)sc2c1CCCC2,-14,1,-5,4458*,1640,1766
O=C(COc1ccc2ccccc2c1)Nc1ccc(S(=O)(=O)N2CCCCCC2)cc1,18,0,3,nt,2073*,nt
CCCC(=O)C1=C(O)C(C(=O)OC)C(C)(C)CC1=Nc1ccc(N)cc1 (stereo not drawn),2,1,5,nt,1498,nt
CCCCCCC1CCC(C(=O)Nn2c(C)nc3ccccc3c2=O)CC1 (stereo not drawn),22*,-4,5,nt,1723,nt
N#Cc1c(N)nc2c3c(sc(=N)c2c1N)NC(=O)CC3c1c(F)cccc1Cl (stereo not drawn),0,7,-2,nt,1427,nt
COCCNC(=O)/C(C#N)=C/c1c(F)cccc1Cl,-3,2,-2,1618,1351,1794
O=C(COc1ccc(Cl)cc1)Nc1nc(-c2ccc(S(=O)(=O)N3CCOCC3)cc2)cs1,10,24,13,nt,2847*,nt
COc1ccc(OC)c(-c2c3cc(O)c(=O)cc-3oc3cc(O)c(O)cc23)c1,23*,10,17,1906,1565,2166
Cc1ccc(-n2c(=S)[nH]c3c(oc4ccccc43)c2=O)cc1C,18,5,9,2010,1894,1933
Clc1ccc(-c2ccc(-c3nn4c(-c5ccco5)nnc4s3)o2)cc1,5,-6,10,nt,1589,nt
O=C(O)c1cnn(-c2ccccc2)c1-n1cccc1,7,14,3,nt,1618,nt
CCCn1c(NC(=O)c2ccc(Br)cc2)nc2ccccc21,2,-1,34*,nt,1587,nt
COc1ccc(C2=NN(C(=S)Nc3ccccc3)C(c3ccccc3)C2)cc1 (stereo not drawn),2,5,5,1746,1723,1987
c1ccc(CCN(Cc2ccccc2)Cc2nc(C3CC3)no2)cc1,5,5,1,1448,1457,1764
CCOC(=O)C1C(=O)C=C(c2ccc(C)cc2)CC1c1ccccc1 (stereo not drawn),11,0,8,1705,2001*,2102
Cc1onc(-c2c(F)cccc2Cl)c1C(=O)Nc1nnc(C2CC2)s1,8,7,7,nt,1619,nt
CC(C)c1ccc(NC(=O)C(c2ccccc2)N(Cc2ccco2)C(=O)CC2NC(=O)NC2=O)cc1 (stereo not drawn),-8,2,-2,1501,1613,1752
CCN(CC)C(=O)CSc1nc2ncccc2[nH]1,10,32*,6,nt,1315,nt
S=c1nc(SCc2ccccc2)[nH]c2ccccc12,21,15,-2,2007,2041*,2318*
COc1ccc(CCN(Cc2nc3ccccc3c(=O)[nH]2)C(=O)c2ccco2)cc1OC,-1,-1,20*,nt,1517,nt
CCN1/C(=C/c2ccc3cc(C)ccc3[n+]2C)Sc2ccc3sccc3c21,53*,46*,96*,2512*,2435*,3458*
O=C(Cc1cccs1)Nc1ccc(-c2nnc(-c3ccco3)o2)cc1,2,-1,1,1376,1464,1636
CCc1ccc(-n2c(SCC(=O)Nc3cccc(S(=O)(=O)NC4=NCCCCC4)c3)nc3ccccc3c2=O)cc1,-1,2,-10,1653,1490,1667
COc1cccc(C2C3=C(CCCC3=O)Nc3[nH]n(-c4ccccc4)c(=O)c32)c1 (stereo not drawn),10,7,-1,1360,1591,1713
CCOC(=O)c1sc(-c2ccc(Br)cc2)cc1N,15,6,5,nt,1901,nt
